{
  "source": "PubChem BioAssay AID651636",
  "about": "(Sanford-Burnham Center for Chemical Genomics, 2012)",
  "note": "The campaign covered roughly 360,000 compounds. About 3,000 (0.83%) were called active. Shown is part of a subset that was picked to be rich in actives. Values without a mark were called inactive. Rule as the data show it: active = inhibition above about 38%; inactive = the rest.",
  "data": [
    {"biological_target": "G-protein coupled receptor 183 (Homo sapiens) (UniProt P32249)", "sequence (P32249 whole entry, looked up, the tested form may be a part)": "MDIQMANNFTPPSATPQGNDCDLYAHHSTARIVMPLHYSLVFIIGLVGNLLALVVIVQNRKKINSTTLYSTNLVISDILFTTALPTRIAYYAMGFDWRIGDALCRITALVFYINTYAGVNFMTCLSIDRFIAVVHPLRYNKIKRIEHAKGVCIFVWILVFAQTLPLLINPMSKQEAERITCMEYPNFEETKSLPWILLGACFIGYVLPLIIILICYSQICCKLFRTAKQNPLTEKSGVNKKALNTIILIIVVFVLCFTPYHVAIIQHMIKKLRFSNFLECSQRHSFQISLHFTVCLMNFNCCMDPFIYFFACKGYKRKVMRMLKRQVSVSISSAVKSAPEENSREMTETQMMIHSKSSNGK", "assay": "blockers of oxysterol-driven EBI2 arrestin signaling – cell-based, luminescence, 7a,25-OHC stimulation, uHTS, primary screen (AID 651636);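 also: enzyme fragment complementation signal reports receptor beta-arrestin coupling in cells; 0% = agonist plus DMSO wells and 100% = wells without agonist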", "details": "EBI2 beta-arrestin recruitment, 7a,25-OHC stimulated, at 5 µM, stronger effect = higher value", "values": [
      {"smiles": "CC(=O)OC1C2(CC3N4C(=O)C5(CO)SSC4(CC31O)C(=O)N5C)OC(C)C(C)(C)C2=O", "note": "(stereo not given)", "inhibition": "94.4% (active)"},
      {"smiles": "CCOP(=S)(OCC)C(O)CCCCCn1c(=O)c(F)cn(C2CCCO2)c1=O", "note": "(stereo not given)", "inhibition": "-1.97%"},
      {"smiles": "CN(c1ccccc1)c1ccc([N+](=O)[O-])c2nonc12", "inhibition": "1.86%"},
      {"smiles": "COc1cccc(C(=O)N2C[C@H]3C[C@@H](C2)c2cccc(=O)n2C3)c1", "inhibition": "-6.08%"},
      {"smiles": "CN(C)c1nc(N(C)C)nc(N(C#N)CCCl)n1", "inhibition": "2.53%"},
      {"smiles": "COC(=O)C1=C(c2cccc(OCc3ccccc3)c2)C[C@@H]2CC[C@H]1N2C(=O)NCc1ccc(Br)cc1", "inhibition": "19%"},
      {"smiles": "C[C@H]1CN([C@@H](C)CO)C(=O)CCCn2nncc2CO[C@H]1CN(C)C(=O)Oc1cccc2ccccc12", "inhibition": "-6.15%"},
      {"smiles": "CC(C)c1ccc(OCC(=O)N2CCCN(C)CC2)cc1", "inhibition": "2.02%"},
      {"smiles": "COC(=O)C1=C(c2ccc(OCc3ccccc3)cc2)C[C@@H]2CC[C@H]1N2C(=O)NCc1cccc(F)c1", "inhibition": "64.5% (active)"},
      {"smiles": "Cc1cc(C)c2c(c1)NP(=S)(c1ccccc1)N2", "note": "(stereo not given)", "inhibition": "11.1%"},
      {"smiles": "CCc1ccc(OCC(=O)N2CCN(CC(=O)Nc3ccccc3Cl)CC2)cc1", "inhibition": "73.1% (active)"},
      {"smiles": "COC(=O)C1=C(c2ccc(F)cc2OCc2ccccc2)C[C@@H]2CC[C@H]1N2C(=O)NCc1ccc(OC)c(OC)c1", "inhibition": "9.54%"},
      {"smiles": "O=C1NC(=O)N(CCc2ccc(F)cc2)C(=O)/C1=C/C=C/c1ccccc1", "inhibition": "58.5% (active)"},
      {"smiles": "COc1ccc(NC(=O)c2cn(CCC#N)nc2-c2ccc([N+](=O)[O-])cc2)cc1", "inhibition": "-6.27%"},
      {"smiles": "CC(C)(C)[C@]1(O)C[C@@H]2OC(=O)C[C@@]23C(=O)O[C@@H]2OC(=O)[C@H](O)[C@]213", "inhibition": "-2.99%"},
      {"smiles": "CC[N+](CC)(CC)CCCCCCCCCC[N+](CC)(CC)CC", "inhibition": "2.47%"},
      {"smiles": "COC(=O)C1=C(c2ccccc2OCc2ccccc2)C[C@@H]2CC[C@H]1N2C(=O)NCc1ccc(OC)cc1", "inhibition": "26.2%"},
      {"smiles": "O=C(Cc1ccccc1[N+](=O)[O-])N1CCN(Cc2ccc3c(c2)OCO3)CC1", "inhibition": "5.95%"},
      {"smiles": "CC(c1ccccc1)(c1ccccc1)c1ccncc1", "inhibition": "11.4%"},
      {"smiles": "O=C(COc1ccc2ccccc2c1)N1CCN(Cc2ccncc2)CC1", "inhibition": "66.2% (active)"},
      {"smiles": "O=C(CCC(=O)N1C[C@H]2C[C@@H](C1)c1cccc(=O)n1C2)NCc1ccccc1C(F)(F)F", "inhibition": "-0.966%"},
      {"smiles": "O=C(CN1CCCCC1)Nc1ccc(Br)cc1C(=O)c1ccccc1Cl", "inhibition": "-11.6%"},
      {"smiles": "COC(=O)C1=C(c2ccc(OCc3ccccc3)cc2)C[C@@H]2CC[C@H]1N2C(=O)NCc1ccc(Cl)cc1", "inhibition": "22.1%"},
      {"smiles": "CCC(=O)c1ccc(OCC(=O)N2CCN(CC(=O)Nc3ccc(C)cc3)CC2)cc1", "inhibition": "6.66%"},
      {"smiles": "CC(=O)Nc1ccccc1C(=O)OCC(=O)c1cccc2ccccc12", "inhibition": "12.7%"}
    ]}
  ]
}
